Measurements: PubChem BioAssay (EPA / NIEHS)
Where “and” joins values, the source holds several entries; their conditions need not be identical. Identical values can stand only once. The source holds several records for some structures; these can differ, active in one and inactive in another. Calls of active or inactive are those of the source. Rule for the calls: active = hit-call score of the fitted dose curve at least 0.9, where 1 is the maximum; inactive = score below 0.9.

experiment: BSK_LPS_PGE2: BioMAP Diversity Plus: LPS Assay for Prostaglandin E2 (PGE2) Biomarker Activity (AID 2283082); conditions: primary human HUVEC with PBMC; actives raise or lower the signal
Description: BSK_LPS is a cell-based, multiplexed-readout assay that uses umbilical vein endothelium and peripheral blood mononuclear cells, a human vascular primary cell co-culture, with measurements taken at 24 hours after chemical dosing in a 96-well plate.BSK_LPS_PGE2 is an assay component measured in the BSK_LPS assay. It measures PGE2 antibody related to regulation of gene expression using ELISA technology.Data from the assay component BSK_LPS_PGE2 was analyzed into 1 assay endpoint. This assay endpoint, BSK_LPS_PGE2, was analyzed with bidirectional fitting relative to DMSO as the negative control and baseline of activity. Using a type of binding reporter, gain or loss-of-signal activity can be used to understand changes in the signaling as they relate to the gene PTGER2. Furthermore, this assay endpoint can be referred to as a primary readout, because this assay has produced multiple assay endpoints where this one serves a signaling function. To generalize the intended target to other relatable targets, this assay endpoint is annotated to the gpcr intended target family, where the subfamily is rhodopsin-like receptor.
The levels of cell surface (or secreted, indicated by the prefix "s") biomarker endpoints were measured by ELISA. Overt cytotoxicity to cells in confluent adherent cultures (all systems other than the BT system) was assessed by measuring total protein levels using sulforhodamine B (SRB) staining in parallel cultures at the time of biomarker measurements, indicated as SRB endpoints. For proliferation assays for adherent cell types, individual cell types are cultured at sub-confluence and relative cell numbers quantified by SRB staining at time points optimized for each system (48 h: 3C and CASM3C systems; 72 h: BT and HDF3CGF systems; 96 h: SAg system). SRB was performed by staining cells with 0.1% SRB after fixation with 10% TCA and reading wells at 560 nm.Viability and proliferation of PBMC (T cells) was quantified by Alamar Blue reduction for the SAg and BT systems. For PBMC viability (referred to as PBMC Cytotoxicity within the assay endpoint names), cells were plated (75,000/well in a 96-well plate) and then chemical samples added for 1 h before addition of activators, SEB and TSST-1 (20 ng/mL final concentration each). Cells were incubated for 90 h. Then, Alamar Blue (20 uL/well) (Invitrogen, Cat DAL1100) was added for 6 h, and the plates were read with a fluorescence microplate reader at 546/580 nm (excitation/emission). For PBMC proliferation, cells were plated and activated as above but incubated for only 16 h prior to addition of Alamar Blue. Plates were read after 6 h.

SMILES | outcome | AC50
OCCCCC(F)(F)C(F)(F)C(F)(F)C(F)(F)F | inactive | –
OCC(F)(F)C(F)(F)C(F)(F)CO | inactive | –
O=C1C=CC(=O)N1c1ccc(Cc2ccc(N3C(=O)C=CC3=O)cc2)cc1 | – | 5.34 µM (active)
O=C(F)C1(F)C(F)(F)C(F)(F)C(F)(F)C(F)(F)C1(F)F | inactive | –
O=C(O)C(F)(F)C(F)(F)C(F)(F)OC(F)(F)F | inactive | –
CO[Si](C)(CCC(F)(F)C(F)(F)C(F)(F)C(F)(F)C(F)(F)C(F)(F)F)OC | inactive | –
O=S(=O)(O)CCC(F)(F)C(F)(F)C(F)(F)C(F)(F)C(F)(F)C(F)(F)C(F)(F)C(F)(F)F | – | 30 µM (active) and 40.9 µM (active)
NC(=O)C(F)(F)C(F)(F)C(F)(F)C(F)(F)C(F)(F)C(F)(F)C(F)(F)F | inactive | –
CCN(CC)c1ccc(C=O)c(O)c1 | inactive | –
CC(C)CCCC(C)CCO (stereo not given) | inactive | –
OCC(F)(F)C(F)(F)C(F)(F)C(F)(F)C(F)(F)C(F)(F)CO | inactive | –
CCN(CC)c1ccc2c(c1)Oc1cc(N(CC)CC)ccc1C21OC(=O)c2ccccc21 | inactive | –
NC(=O)C(F)(F)C(F)(F)C(F)(F)C(F)(F)C(N)=O | inactive | –
Cc1cnccn1 | inactive | –
CC(C)(C)c1cc(CCC(=O)NCCCCCCNC(=O)CCc2cc(C(C)(C)C)c(O)c(C(C)(C)C)c2)cc(C(C)(C)C)c1O | inactive | –
C=CC(=O)OCC(F)(F)C(F)(F)C(F)(F)COC(=O)C=C | – | 8.09 µM (active) and 8.04 µM (active)
O=C(O)C(F)(F)OC(F)(F)C(F)(F)OC(F)(F)C(F)(F)OC(F)(F)F | inactive | –
OC(O)C(F)(F)C(F)(F)F | inactive | –
CCOC(C=C(C)CCC=C(C)C)OCC | inactive | –
CCN=C1C=CC(=C(c2ccc(N(CC)CC)cc2)c2ccc(N(CC)CC)cc2)c2ccccc21 | – | 3.95 µM (active) and 2.66 µM (active)

SMILES | outcome | AC50
NCC(F)(F)C(F)(F)C(F)(F)C(F)(F)C(F)(F)C(F)(F)C(F)(F)C(F)(F)F | inactive | –
FC(F)(F)C(F)(F)C(F)(F)C(F)(F)C(F)(F)C(F)(F)CC[Si](Cl)(Cl)Cl | inactive | –
NC(=O)C(F)(F)C(F)(F)C(F)(F)F | inactive | –
NC(O)(C(F)(F)F)C(F)(F)F | inactive | –
NC(=O)C(F)(F)C(F)(F)C(F)(F)C(F)F | inactive | –
Brc1nc2ccccc2s1 | inactive | –
CC1=CC2C3C=CC(C3)C2C1C (stereo not given) | inactive | –
CN(C(=O)C(F)(F)C(F)(F)C(F)(F)F)[Si](C)(C)C | inactive | –
OCC(F)(F)C(F)(F)C(F)(F)C(F)(F)C(F)(F)C(F)(F)C(F)(F)C(F)(F)CO | inactive | –
COC(F)(C(F)F)C(F)(F)F (stereo not given) | inactive | –
CCN(CC)c1ccc(C=O)cc1 | inactive | –
Nc1cc([N+](=O)[O-])cc(Cl)c1O | inactive | –
O=C1c2c(O)ccc(Nc3ccc(CCO)cc3)c2C(=O)c2c([N+](=O)[O-])ccc(O)c21 | – | 29.4 µM (active)
C=CC(=O)OCC(F)(F)C(F)(F)C(F)(F)C(F)(F)C(F)(F)C(F)(F)C(F)(F)C(F)F | inactive | 13.9 µM (active)
O=C(O)CCC(F)(F)C(F)(F)C(F)(F)F | inactive | –
O=S(=O)(OCC(F)(F)F)C(F)(F)C(F)(F)C(F)(F)C(F)(F)F | inactive | –
O=C(Cl)C(F)(F)C(F)(F)C(F)(F)C(F)(F)C(F)(F)C(F)(F)C(F)(F)F | inactive | –
CCOC(=O)CC(=O)C(F)(F)C(F)(F)F | inactive | –
CCN(CCO)S(=O)(=O)C(F)(F)C(F)(F)C(F)(F)C(F)(F)C(F)(F)C(F)(F)C(F)(F)C(F)(F)F | inactive | –
